Reference: PubChem BioAssay (Tox21)
Results filed as inconclusive are left out. A number with no mark means an inactive call. Activity calls are given as the source filed them. Calls follow the shape of the dose curve; as a rule, active = well fitted activation curve with a large enough effect in the repeat runs; inconclusive = weak or mixed curves; inactive = flat fitted curve, though single readings scatter.

Each compound was assayed against Nuclear receptor subfamily 1 group I member 2 (Homo sapiens) (UniProt O75469) (assay: Human pregnane X receptor (PXR) activation by small molecules, qHTS assay (AID 1346985; also: nearly all actives have a fitted effect of over 40% in size)). Conditions: DPX-2 HepG2 CYP3A4-luciferase, 24 h; series mostly up to 38.3 µM; activation: at the top concentration.
From the text: National Center for Advancing Translational Sciences [NCATS]
NIH Chemical Genomics Center [NCGC]
U.S. Environmental Protection Agency [EPA]
National Institutes of Environmental Health Sciences [NIEHS]
National Toxicology Program [NTP]
The Pregnane X receptor (PXR), a ligand activated nuclear receptor plays a critical role in the regulation of genes involved in drug metabolism and transporters. Activation of PXR may be involved in the unwanted adverse drug-drug interactions. […] Therefore, identification of compounds with the potential for PXR activation can be of importance in improving the efficacy of drugs with less toxicity and avoiding drug-drug interactions.
DPX-2 (Puracyp, Inc.) cell lines, used for screening against human PXR activation has HepG2 cells co-transfected with a PXR response element and a luciferase construct containing CYP3A4 promoter. Increase in luciferase activity can be used to identify the compounds that activate the PXR pathway.
DPX-2 cells were dispensed at 2,000 cells per well in 5uL of assay medium into white, solid-bottom 1536-well plates using a Multidrop Combi dispenser (Thermo Scientific). The assay plates were incubated at 37C for 5hr before transferring 23nL of test compounds dissolved in DMSO and positive control via Pintool station (Wako). The assay plates were incubated at 37C for 24hr. Then 5ul One-Glo assay reagent (Promega) was added to each plate by a Flying Reagent Dispenser (FRD, Aurora Discovery) and following 30 min incubation at room temperature, luciferase activity was quantified on a ViewLux plate reader (Perkin Elmer).
% is scaled to controls: 0 for no effect and ±100 for the full control effect; potency is read from the fitted curve at half-maximal effect.

| SMILES | activation | Potency |
| --- | --- | --- |
| CCOC(=O)c1ccccc1C(=O)OCC | 7.46% | – |
| OC(O)C(Cl)(Cl)Cl | -8.96% | – |
| Clc1ccc(Cl)cc1 | -2.29% | – |
| CC(C)=C[C@@H]1[C@@H](C(=O)OCc2coc(Cc3ccccc3)c2)C1(C)C | – | 22.4 µM (active) |
| O=[N+]([O-])c1ccccc1 | 17.3% | – |
| CN(C)[C@@H]1C(=O)C(C(N)=O)=C(O)[C@@]2(O)C(=O)C3=C(O)c4c(O)cccc4[C@@](C)(O)[C@H]3C[C@@H]12 | -11.1% [at 17.1 µM] | – |
| O=C(O)c1ccccn1 | -4.49% | – |
| CC1OC(C)OC(C)O1 (stereo not given) | – | inactive |
| O=c1n(Cl)c(=O)n(Cl)c(=O)n1Cl | -7.03% | – |
| C#CCN(C)[C@H](C)Cc1ccccc1 | 15% | – |
| O=C(NC(=O)c1c(F)cccc1F)Nc1cc(Cl)c(OC(F)(F)C(F)C(F)(F)F)cc1Cl (stereo not given) | 5.75% | – |
| Nc1ccccc1C(=O)O | -2.03% | – |
| C[C@]12CC[C@H]3[C@@H](CC[C@@]45O[C@@H]4C(O)=C(C#N)C[C@]35C)[C@@H]1CC[C@@H]2O | 6.91% | – |
| Clc1ccccc1Cl | 0.996% | – |
| O=[N+]([O-])c1ccc([As](=O)(O)O)cc1 | -5.49% | – |
